Laboratory results reported in PubChem BioAssay (EPA / NIEHS).
The source holds several records for some structures; these can differ, active in one and inactive in another. Activity calls are given as the source filed them. How the source made its calls: active means hit-call score of the fitted dose curve at least 0.9, where 1 is the maximum; inactive means score below 0.9.

Experiments:
[1] = read-out: Interleukin-6 (IL6), IL6 (gene 3569); experiment: BSK_CASM3C_IL6: BioMAP Diversity Plus: CASM3C Assay for Interleukin-6 (IL6) Biomarker Activity for (AID 2283040); conditions: primary human coronary artery smooth muscle cells; actives raise or lower the signal
[2] = read-out: Tissue plasminogen activator (tPA), PLAT (gene 5327); experiment: BSK_BE3C_tPA: BioMAP Diversity Plus: BE3C Assay for Tissue plasminogen activator (tPA) Biomarker Activity (AID 2283041); conditions: primary human bronchial epithelial cells; actives raise or lower the signal;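 further: tPA level quantified by ELISA one day after compound addition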
How it was run: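 ELISA read-out of tPA on human primary bronchial epithelial cells, 24 h post-dosing; bidirectional fit vs DMSO negative control/baseline.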

[3] = read-out: Interleukin-8 (IL8), CXCL8 (gene 3576); experiment: BSK_CASM3C_IL8: BioMAP Diversity Plus: CASM3C Assay for Interleukin-8 (IL8) Biomarker Activity (AID 2283042); conditions: primary human coronary artery smooth muscle cells; actives raise or lower the signal;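 further: IL-8 protein level quantified by ELISA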
[4] = read-out: Human Leukocyte Antigen - DR isotype (HLADR), HLA-DRA (gene 3122); experiment: BSK_CASM3C_HLADR: BioMAP Diversity Plus: CASM3C Assay for Human Leukocyte Antigen - DR isotype (HLADR) Biomarker Activity (AID 2283043); conditions: primary human coronary artery smooth muscle cells; actives raise or lower the signal;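 further: cell-surface HLA-DR protein level quantified by ELISA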
[5] = read-out: Macrophage colony-stimulating factor (MCSF), CSF1 (gene 1435); experiment: BSK_CASM3C_MCSF: BioMAP Diversity Plus: CASM3C Assay for Macrophage colony-stimulating factor (MCSF) Biomarker Activity (AID 2283044); conditions: primary human coronary artery smooth muscle cells; actives raise or lower the signal;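 further: M-CSF protein amount quantified by ELISA after 24 h exposure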
[6] = read-out: Low-density lipoprotein receptor (LDLR), LDLR (gene 3949); experiment: BSK_CASM3C_LDLR: BioMAP Diversity Plus: CASM3C Assay for Low-density lipoprotein receptor (LDLR) Biomarker Activity (AID 2283045); conditions: primary human coronary artery smooth muscle cells; actives raise or lower the signal;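 further: LDLR protein level on the cell surface quantified by ELISA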
[7] = read-out: Monocyte Chemoattractant Protein-1 (MCP1), CCL2 (gene 6347); experiment: BSK_CASM3C_MCP1: BioMAP Diversity Plus: CASM3C Assay for Monocyte Chemoattractant Protein-1 (MCP1) Biomarker Activity (AID 2283046); conditions: primary human coronary artery smooth muscle cells; actives raise or lower the signal;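 further: MCP-1 level quantified by ELISA 24 h after dosing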
[8] = BSK_CASM3C_Proliferation: Cell Proliferation Assessment in the BioMAP Diversity Plus: CASM3C Assay (AID 2283047); conditions: primary human coronary artery smooth muscle cells;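 further: sulforhodamine B total protein stain as relative cell number at 560 nm; sub-confluent cells exposed 48 h before staining; fitted both ways against DMSO so gain or loss of cell number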
[9] = read-out: Monokine induced gamma interferon (MIG), CXCL9 (gene 4283); experiment: BSK_CASM3C_MIG: BioMAP Diversity Plus: CASM3C Assay for Monokine induced gamma interferon (MIG) Biomarker Activity (AID 2283048); conditions: primary human coronary artery smooth muscle cells; actives raise or lower the signal;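 further: MIG protein level measured by ELISA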
[10] = read-out: serum amyloid A (SAA), SAA1 (gene 6288); experiment: BSK_CASM3C_SAA: BioMAP Diversity Plus: CASM3C Assay for serum amyloid A (SAA) Biomarker Activity (AID 2283049); conditions: primary human coronary artery smooth muscle cells; actives raise or lower the signal;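 further: SAA protein level quantified by ELISA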
[11] = BSK_CASM3C_SRB: Viability Assessment in the BioMAP Diversity Plus: CASM3C Assay (AID 2283050); conditions: primary human coronary artery smooth muscle cells;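 further: total protein by SRB staining as cytotoxicity measure in parallel cultures; cells exposed to compound for 24 h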
[12] = read-out: Thrombomodulin, THBD (gene 7056); experiment: BSK_CASM3C_Thrombomodulin: BioMAP Diversity Plus: CASM3C Assay for Thrombomodulin Biomarker Activity (AID 2283051); conditions: primary human coronary artery smooth muscle cells; actives raise or lower the signal;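 further: thrombomodulin protein level measured by ELISA 24 h after dosing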
[13] = read-out: Tissue Factor, F3 (gene 2152); experiment: BSK_CASM3C_TissueFactor: BioMAP Diversity Plus: CASM3C Assay for Tissue Factor Biomarker Activity (AID 2283052); conditions: primary human coronary artery smooth muscle cells; actives raise or lower the signal;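 further: cell surface tissue factor protein level read by ELISA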
[14] = read-out: Interferon-gamma inducible Protein 10 (IP10), CXCL10 (gene 3627); experiment: BSK_hDFCGF_IP10: BioMAP Diversity Plus: hDFCGF Assay for Interferon-gamma inducible Protein 10 (IP10) Biomarker Activity (AID 2283053); conditions: primary human foreskin fibroblasts; actives raise or lower the signal
How it was run: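 ELISA read-out of IP-10 (CXCL10) from primary human skin fibroblasts, 24 h after compound addition. Gain or loss of signal versus DMSO baseline, bidirectional curve fitting.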

[15] = read-out: Urokinase-type plasminogen activator receptor (uPAR), PLAUR (gene 5329); experiment: BSK_CASM3C_uPAR: BioMAP Diversity Plus: CASM3C Assay for Urokinase-type plasminogen activator receptor (uPAR) Biomarker Activity (AID 2283054); conditions: primary human coronary artery smooth muscle cells; actives raise or lower the signal;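 further: cell-surface uPAR protein level quantified by ELISA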
[16] = read-out: Vascular cell adhesion molecule 1 (VCAM1), VCAM1 (gene 7412); experiment: BSK_CASM3C_VCAM1: BioMAP Diversity Plus: CASM3C Assay for Vascular cell adhesion molecule 1 (VCAM1) Biomarker Activity (AID 2283055); conditions: primary human coronary artery smooth muscle cells; actives raise or lower the signal;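 further: VCAM-1 protein level quantified by ELISA on the cells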
[17] = read-out: Collagen III, COL3A1 (gene 1281); experiment: BSK_hDFCGF_CollagenIII: BioMAP Diversity Plus: hDFCGF Assay for Collagen III Biomarker Activity (AID 2283056); conditions: primary human foreskin fibroblasts; actives raise or lower the signal
How it was run: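 Cells: human foreskin fibroblasts, primary. Dosing followed by 24 h incubation, then ELISA for collagen III. Both increases and decreases scored relative to DMSO.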

[18] = read-out: Epidermal growth factor receptor (EGFR), EGFR (gene 1956); experiment: BSK_hDFCGF_EGFR: BioMAP Diversity Plus: hDFCGF Assay for Epidermal growth factor receptor (EGFR) Biomarker Activity (AID 2283057); conditions: primary human foreskin fibroblasts; actives raise or lower the signal
How it was run: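 ELISA readout of EGFR on human dermal fibroblasts (primary foreskin cells), 24 h post-dosing; bidirectional curve fit vs DMSO baseline, gain or loss of signal scored.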

[19] = read-out: Interleukin-8 (IL8), CXCL8 (gene 3576); experiment: BSK_hDFCGF_IL8: BioMAP Diversity Plus: hDFCGF Assay for Interleukin-8 (IL8) Biomarker Activity (AID 2283058); conditions: primary human foreskin fibroblasts; actives raise or lower the signal
How it was run: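 IL-8 levels from compound-treated primary human fibroblasts were read by ELISA at 24 h, with DMSO serving as baseline for bidirectional fitting.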

[20] = BSK_hDFCGF_Proliferation: Cell Proliferation Assessment in the BioMAP Diversity Plus: hDFCGF Assay (AID 2283059); conditions: primary human foreskin fibroblasts;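 further: curves fitted for both rise and fall of signal versus DMSO baseline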
How it was run: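 This proliferation readout used SRB total-protein staining of human foreskin fibroblasts […], normalized to DMSO with bidirectional curve fitting.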

Measured: AC50

C[Si](C)(C)C(F)(F)C(F)(F)C(F)(F)F
inactive: all assays above

c1ccc2c(c1)-c1cccc3c1c-2cc1ccccc13
inactive: all assays above

NC(=O)N1c2ccccc2C=Cc2ccccc21
inactive: all assays above

CC[C@H](C)C(=O)O[C@H]1C[C@H](O)C=C2C=C[C@H](C)[C@H](CC[C@@H](O)C[C@@H](O)CC(=O)O)[C@H]21
active: [12] 15.3 µM
inactive: all other assays above

COCc1nnc(-c2ccc[n+]([O-])c2)n1-c1c(Cl)c(Cl)cc2[nH]c(=O)c(=O)[nH]c12
inactive: all assays above

FC(F)(F)C(F)(F)C(F)(F)C(F)(F)C(F)(F)C(F)(F)I
inactive: [1] | [2] | [3] | [4] | [5] | [6] | [7] | [8] | [9] | [10] | [11] | [12] | [13] | [14] | [15] | [16] | [17] | [18] | [19] | [20]
active: [14] 30 µM | [17] 30 µM | [20] 50.7 µM
